{"source": "paper PMC4081100", "about": "“A DNA-binding-site landscape and regulatory network analysis for NAC transcription factors in Arabidopsis thaliana”"}
{"target": "GST-NTL6(1-168) (Arabidopsis thaliana, UniProt Q9SCK6 1-168)", "sequence (Q9SCK6 1-168)": "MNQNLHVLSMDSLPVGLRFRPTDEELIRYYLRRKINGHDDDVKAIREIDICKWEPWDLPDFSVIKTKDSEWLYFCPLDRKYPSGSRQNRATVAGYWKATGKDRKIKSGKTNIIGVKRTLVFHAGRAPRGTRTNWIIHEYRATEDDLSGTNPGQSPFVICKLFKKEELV", "assay": "universal protein binding microarray (PBM); high values mean tight binding", "settings": "protein: recombinant; tags: GST; chain copies: 2; dsDNA, one strand shown", "procedure,_shortened": "(§1)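 Binding is expressed as the normalised enrichment score (E-score). Proteins carrying a GST tag, whether NAC-domain, full-length or DNA-binding-domain forms, were induced in cells, and zinc acetate was added for zinc-finger proteins. After purification on glutathione–Sepharose 4B and quantification by A280 or anti-GST western blot, each was applied in duplicate at 200 to 500 nM final to custom all-10-mer Agilent 4 × 180K arrays made double-stranded by primer extension. Gapped and ungapped 8-mers were scored.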", "units": {"binding signal": "E-score"}}
{"sequence": "GGAAGTCA", "binding signal": 0.132}
{"sequence": "AAAGTCTT", "binding signal": 0.0508}
{"sequence": "TGACTGCA", "binding signal": 0.0778}
{"sequence": "AGGTCAAT", "binding signal": 0.137}
{"sequence": "CGAAGTCA", "binding signal": 0.0962}
{"sequence": "GAAGGTCA", "binding signal": 0.116}
{"target": "T1, GST-ANAC019 NAC domain (Arabidopsis thaliana, UniProt Q9C932 14-162)", "T1 sequence": "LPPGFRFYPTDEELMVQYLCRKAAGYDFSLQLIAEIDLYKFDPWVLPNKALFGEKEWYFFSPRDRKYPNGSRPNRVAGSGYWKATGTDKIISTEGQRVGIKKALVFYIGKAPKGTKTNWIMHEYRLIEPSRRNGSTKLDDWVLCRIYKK", "assay": "universal protein binding microarray (PBM); high values mean tight binding", "settings": "protein: recombinant; tags: GST; chain copies: 2; dsDNA, one strand shown", "procedure,_shortened": "as §1", "units": {"binding signal": "E-score"}}
{"sequence": "CCGTTGAC", "binding signal": 0.157}
{"sequence": "GGAAGTCA", "binding signal": 0.0521}
{"sequence": "GCGTTGAC", "binding signal": 0.0691}
{"sequence": "CAGTCAGA", "binding signal": 0.0745}
{"sequence": "GACCAAGA", "binding signal": 0.0567}
{"sequence": "CTGACCAC", "binding signal": 0.0574}
{"sequence": "GGTCAAGA", "binding signal": 0.09}
{"sequence": "CGTTGACC", "binding signal": 0.0797}
{"sequence": "TGACCCCA", "binding signal": 0.0651}
{"sequence": "GTAGGTCA", "binding signal": 0.129}
{"sequence": "CAGTTGAC", "binding signal": 0.135}
{"sequence": "GTGTCAAC", "binding signal": 0.0933}
{"sequence": "GGTGGTCA", "binding signal": 0.0992}
{"sequence": "CACGGTCA", "binding signal": 0.052}
{"sequence": "GAAAAGTC", "binding signal": 0.139}
{"sequence": "GCTGACCA", "binding signal": 0.0761}
{"sequence": "GAAGACCA", "binding signal": 0.0558}
{"sequence": "CCGTCAAC", "binding signal": 0.0816}
{"sequence": "GAGTCAAC", "binding signal": 0.14}
{"sequence": "AGTCAGAC", "binding signal": 0.0719}
{"target": "T2, GST-ANAC055(1-171) (Arabidopsis thaliana, UniProt Q9LDY8 1-171)", "T2 sequence": "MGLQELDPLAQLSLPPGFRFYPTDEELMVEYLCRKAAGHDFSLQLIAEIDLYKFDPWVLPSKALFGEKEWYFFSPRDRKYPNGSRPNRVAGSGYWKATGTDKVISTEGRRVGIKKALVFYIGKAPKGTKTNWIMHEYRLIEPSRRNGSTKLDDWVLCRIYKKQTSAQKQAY", "assay": "universal protein binding microarray (PBM); transcription factors of Arabidopsis thaliana; high values mean tight binding", "settings": "protein: recombinant; tags: GST; chain copies: 2; dsDNA, one strand shown", "procedure,_shortened": "as §1", "units": {"binding signal": "E-score"}}
{"sequence": "AAAGTCTT", "binding signal": 0.109}
{"sequence": "ATTTGACC", "binding signal": 0.079}
{"sequence": "TGACTGCA", "binding signal": 0.0624}
{"sequence": "AGGTCAAT", "binding signal": 0.0969}
{"sequence": "CAGTTGAC", "binding signal": 0.0582}
{"sequence": "ACTTGACT", "binding signal": 0.0752}
{"sequence": "TCGTCAAA", "binding signal": 0.0878}
{"sequence": "CTCGTCAA", "binding signal": 0.0602}
{"sequence": "GTTTGACA", "binding signal": 0.0647}
{"sequence": "GAATTGAC", "binding signal": 0.0993}
{"sequence": "GACTTGAC", "binding signal": 0.11}
